# Measured values from PubChem BioAssay.
# Values joined by “and” are separate entries in the source; they are usually repeats but may differ in a detail not shown here. Identical values can stand only once. Active and inactive are the calls of the source. Unless noted, no stated cut-off is given here; in the data, active means parasite load remaining mostly below about 12% (no sharp cut-off); inactive means mostly above about 10%.
# Tests used:
# [1] = P. berghei load reduction in hepatocytes – cell-based, HepG2, luciferase luminescence, HepG2 viability, primary screen (AID 624349);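 further: 100% = mean of DMSO negative control wells on the same plate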; settings: P. berghei liver stage in HepG2, luciferase luminescence, concentration not given here; parasite load remaining: stronger effect = lower value; viability: measured here: HepG2 viability without parasites
# [2] = Wnt pathway potentiators raising nuclear beta-catenin – imaging, WNT3A-conditioned medium, mouse C2C12, NPC library, primary screen (AID 1117326; in the data active means nuclear beta-catenin stimulation mostly above about 4.2%, no sharp cut-off; inactive means mostly below about 10%); settings: stronger effect = higher value
# [3] = stimulators of insulin release from INS-1E, primary screen, cell-based, 5 mM glucose, NPC library (AID 1117329;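 active means compound raises insulin release from rat beta cells at 5 mM glucose, no numeric limit stated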); settings: rat INS-1E insulin secretion, at 10 µM, stronger effect = higher value
# [4] = growth inhibition of GSK3B-pretreated HCT116 cells – cell-based, CellTiter-Glo, 0.2 to 20 µM (AID 1117336;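 active means compounds lowering colon cancer cell viability after pretreatment blocking the GSK3B kinase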); settings: HCT116 viability after GSK3B inhibitor, at 20 µM, stronger effect = higher value
# [5] = inhibition of endothelial tube formation, primary screen, imaging, VEGF stimulated, CD31 staining, tube area, NPC library (AID 1117340;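 active means compound that reduces growth-factor-driven endothelial tube area in a mixed cell culture, no cutoff stated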); settings: VEGF-stimulated ADSC/ECFC co-culture, at 10 µM, stronger effect = higher value
# [6] = GLP1 release stimulators, primary, NCI-H716, NPC library (AID 1117341;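 active means compound raises GLP1 secretion from the human gut endocrine cells, with no numeric limit stated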); settings: NCI-H716 cells, at 10 µM, stronger effect = higher value
# [7] = HCT116 colon cancer cell growth inhibition, primary screen, CellTiter-Glo luminescence, NPC library (AID 1117342;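 active means compounds that lower survival of HCT116 colon cancer cells in the luminescence readout, no numeric limit stated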); settings: at 20 µM (top of the series)
# [8] = reduced SW480 viability measured with CellTiter-Glo, NPC library, primary (AID 1117343;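 active means compounds that lower viability of the colon cancer cells in the luminescence readout, with no numeric limit stated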); settings: CellTiter-Glo luminescence; at 20 µM (top of the series)
# [9] = NPC library primary testing for decreased DLD-1 cell viability via CellTiter-Glo (AID 1117346;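 active means compounds that lower survival of DLD-1 colon cancer cells in the luminescence readout, no cutoff given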); settings: DLD-1 viability, CellTiter-Glo luminescence; at 20 µM (top of the series)
# [10] = viability loss with induced miR-34 in A549 – imaging, A549 dox-inducible miR-34, nuclei and caspase counts, primary screen (AID 1347080;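 active means compounds whose cell count with miR-34 switched on is under 0.7 times the count with it off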); settings: A549 miR-34 inducible, Hoechst nuclei count, 48 h
# [11] = MELAS cybrid and Rieske KO viability enhancers – cell-based, MELAS cybrids, Rieske KO mouse fibroblasts, CellTiter-Glo, primary screen (AID 1508586;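 active means mean z-score across replicates of 1.96 or higher in either the MELAS or the Rieske mutant cell line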;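 further: z relative to plate mean and SD of compound and empty wells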); settings: low glucose
# [12] = galactose survival enhancers in mitochondrial complex I cybrids – cell-based, galactose medium, ATP luminescence, primary screen (AID 1645843;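 active means z-score of at least 1.8 in each of two replicates, scored against plate mean and spread of sample wells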;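 further: positive z means more ATP and so rescue of galactose-driven cybrid death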); settings: complex I mutant cybrid cells, 72 h, stronger effect = higher value
# [13] = EMT-state selective cytotoxicity in co-culture – imaging, PC-3E GFP, TEM4-18 mCherry, primary screen (AID 1345086;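 active means compounds killing one labelled cell type while sparing the other, by normalised counts and ratio limits, not self-fluorescent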;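 on all read-outs here: cells exposed to compound for 72 h before imaging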;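 on red/green cell ratio (normalised): normalised mesenchymal count divided by normalised epithelial count so high means epithelial killing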); settings: PC-3E GFP / TEM4-18 mCherry co-culture, imaging cell counts, at 1 µM; for red/green cell ratio (normalised): actives lie on both sides
# [14] = tested on: Aerobactin synthetase IucA (Klebsiella pneumoniae hvKP1); experiment: IucA enzyme inhibition, primary screen, biochemical, Spectrum library (AID 1346200; call rule not given here;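 further: 100% = wells without compound and 0% = wells lacking enzyme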); settings: malachite green pyrophosphate, A620, at 8 µM, stronger effect = lower value
# [15] = target: NAD(+) hydrolase SARM1 (Homo sapiens) (UniProt Q6SZW1); experiment: blocking NAD cleavage by SARM1 SAM-TIR – cell lysate, NAD-Glo luminescence (AID 1508614;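 active means compound whose remaining NAD level is above about 45 nM, limit read from the data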); settings: SAM-TIR HEK293T lysate NADase, at 1 µM, stronger effect = higher value
# [16] = target: Mitogen-activated protein kinase 7 (Homo sapiens) (UniProt Q13164); experiment: Gal4-ERK5 driven luciferase induction – cell-based, HTS, primary screen (AID 1508626;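 active means luciferase signal above three times the same-plate solvent-only control wells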;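 further: luciferase driven by Gal4-ERK5 fusion binding five Gal4 sites before minimal TATA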); settings: HeLa Gal4-ERK5 transactivation, 18 h, at 5 µM, stronger effect = higher value
# [17] = yeast 75Q aggregation reduction – 75Q-TubU reporter (AID 1593); settings: Yeast 75Q polyglutamine aggregation reporter
# [18] = blockers of cytochrome c efflux from mitochondria – biochemical, purified mitochondria (AID 1603); settings: stronger effect = lower value;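 further: mouse liver mitochondria challenged with calcium chloride; signal normalized to the plate average as 100%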
# [19] = polyglutamine aggregate formation blockers (AID 1604); settings: polyglutamine-induced protein aggregation inhibition assay; stronger effect = higher value; tested at 2.5 µM
# [20] = measured here: relative caspase fold change +Dox/-Dox
# [21] = measured here: total cells with miR-34 induction, stronger effect = lower value
# [22] = measured here: total cells without miR-34 induction
# [23] = MELAS cybrid survival, CellTiter-Glo 48 h, stronger effect = higher value
# [24] = Rieske KO mouse fibroblast survival, CellTiter-Glo 72 h
# [25] = measured here: epithelial PC-3E GFP cell survival
# [26] = measured here: mesenchymal TEM4-18 mCherry cell survival
# Chain of Mitogen-activated protein kinase 7 (Homo sapiens) (Q13164 whole entry, looked up, the tested form may be a part): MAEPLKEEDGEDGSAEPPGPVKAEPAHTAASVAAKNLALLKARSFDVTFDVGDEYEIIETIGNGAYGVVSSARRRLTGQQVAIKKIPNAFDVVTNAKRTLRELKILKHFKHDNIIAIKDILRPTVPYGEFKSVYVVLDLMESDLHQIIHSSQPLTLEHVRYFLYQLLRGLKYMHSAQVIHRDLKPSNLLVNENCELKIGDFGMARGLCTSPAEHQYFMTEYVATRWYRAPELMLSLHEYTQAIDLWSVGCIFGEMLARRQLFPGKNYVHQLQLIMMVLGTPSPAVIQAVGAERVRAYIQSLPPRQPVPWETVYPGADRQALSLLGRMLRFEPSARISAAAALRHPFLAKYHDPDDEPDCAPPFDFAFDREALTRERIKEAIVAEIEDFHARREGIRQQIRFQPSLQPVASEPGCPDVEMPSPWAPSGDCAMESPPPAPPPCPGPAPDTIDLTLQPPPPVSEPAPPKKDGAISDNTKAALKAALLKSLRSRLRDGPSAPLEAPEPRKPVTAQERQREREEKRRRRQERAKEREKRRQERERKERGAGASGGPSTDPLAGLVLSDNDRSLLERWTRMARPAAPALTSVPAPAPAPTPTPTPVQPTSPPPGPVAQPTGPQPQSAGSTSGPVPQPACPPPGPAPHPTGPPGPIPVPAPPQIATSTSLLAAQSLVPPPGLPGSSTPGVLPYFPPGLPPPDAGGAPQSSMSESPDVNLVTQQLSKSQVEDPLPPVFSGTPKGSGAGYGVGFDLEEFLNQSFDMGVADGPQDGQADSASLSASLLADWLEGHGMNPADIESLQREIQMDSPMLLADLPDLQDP
# Chain of NAD(+) hydrolase SARM1 (Homo sapiens) (Q6SZW1 whole entry, looked up, the tested form may be a part): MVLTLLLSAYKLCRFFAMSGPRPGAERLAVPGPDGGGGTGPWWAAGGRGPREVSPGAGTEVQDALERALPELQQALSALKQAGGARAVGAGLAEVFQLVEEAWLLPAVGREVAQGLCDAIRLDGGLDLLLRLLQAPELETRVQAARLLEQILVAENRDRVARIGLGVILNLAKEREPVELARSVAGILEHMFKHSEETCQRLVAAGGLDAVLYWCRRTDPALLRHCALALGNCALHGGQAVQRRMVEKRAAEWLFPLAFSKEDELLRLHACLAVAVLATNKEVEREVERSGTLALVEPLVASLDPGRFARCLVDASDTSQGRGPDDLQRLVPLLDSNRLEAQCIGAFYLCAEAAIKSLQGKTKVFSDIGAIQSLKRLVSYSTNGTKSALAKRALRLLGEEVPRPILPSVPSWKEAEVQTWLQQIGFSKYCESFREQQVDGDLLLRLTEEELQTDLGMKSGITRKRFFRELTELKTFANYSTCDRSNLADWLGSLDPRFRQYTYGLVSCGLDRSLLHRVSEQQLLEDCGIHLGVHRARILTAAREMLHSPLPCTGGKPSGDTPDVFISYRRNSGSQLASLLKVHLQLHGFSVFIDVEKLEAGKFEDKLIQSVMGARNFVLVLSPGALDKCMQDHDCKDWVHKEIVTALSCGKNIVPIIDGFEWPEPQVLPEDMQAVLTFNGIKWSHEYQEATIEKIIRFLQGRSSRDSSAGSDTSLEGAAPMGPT
structure (smiles),measurement,setting,value
NC(=O)OCCCc1ccccc1,parasite load remaining,[1],136% (inactive)
same,viability,[1],89.7%
same,nuclear beta-catenin stimulation,[2]; at 10 µM,0.8% (inactive)
same,nuclear beta-catenin stimulation,"[2]; stimulation, at 2 µM",0.3%
same,insulin secretion stimulation,[3],-2.9% (inactive)
same,viability decrease,[4],-9.45% (inactive)
same,tube area decrease,[5],18% (inactive)
same,GLP1 secretion stimulation,[6],0.9% (inactive)
same,inhibition of viability,[7],4.5% (inactive)
same,viability decrease (inhibition),[8],-4.9% (inactive)
same,viability decrease (inhibition),[9],-16.8% (inactive)
same,fold change,[10]; stronger effect = lower value,0.887 (inactive)
same,fold change,[10]; [20],1.34
same,cell count,[10]; [21],9650
same,cell count,[10]; [22],10900
same,z-score,[11]; [23],-0.606 (inactive)
same,z-score,[11]; [24],-0.33
same,z-score,[12],0.64 (inactive)
O=P1(NCCCl)OCCCN1CCCl (stereo not drawn),parasite load remaining,[1],91% (inactive) and 76.7% (inactive) and 18.8% (inactive)
same,viability,[1],94% and 95.7% and 66%
same,nuclear beta-catenin stimulation,[2]; at 10 µM,1.1% (inactive)
same,nuclear beta-catenin stimulation,"[2]; stimulation, at 2 µM",0.8%
same,insulin secretion stimulation,[3],2.9% (inactive)
same,viability decrease,[4],-25.5% (inactive)
same,tube area decrease,[5],9.8% (inactive)
same,GLP1 secretion stimulation,[6],-0.1% (inactive)
same,inhibition of viability,[7],7.23% (inactive)
same,viability decrease (inhibition),[8],-16.8% (inactive)
same,viability decrease (inhibition),[9],-5.2% (inactive)
same,red/green cell ratio (normalised),[13],1.03 (inactive)
same,normalised cell number,[13]; [25],1.08
same,normalised cell number,[13]; [26],1.11
same,activity remaining,[14],114% (inactive)
same,z-score,[11]; [23],-0.402 (inactive) and 0.719 (inactive) and 0.667 (inactive)
same,z-score,[11]; [24],-0.0632 and -0.341 and -0.186
same,remaining NAD,[15],10 nM (inactive)
same,luciferase signal,[16],44 AU (inactive)
same,z-score,[12],0.08 (inactive)
COc1cc(N)c(Cl)cc1C(=O)NC1CN2CCC1CC2 (stereo not drawn),parasite load remaining,[1],103% (inactive)
same,viability,[1],107%
same,nuclear beta-catenin stimulation,[2]; at 10 µM,-1.2% (inactive)
same,nuclear beta-catenin stimulation,"[2]; stimulation, at 2 µM",0%
same,insulin secretion stimulation,[3],3% (inactive)
same,viability decrease,[4],0.8% (inactive)
same,tube area decrease,[5],-1.2% (inactive)
same,GLP1 secretion stimulation,[6],6.7% (inactive)
same,inhibition of viability,[7],15.8% (inactive)
same,viability decrease (inhibition),[8],-5.8% (inactive)
same,viability decrease (inhibition),[9],1.7% (inactive)
same,fold change,[10]; stronger effect = lower value,0.946 (inactive)
same,fold change,"[10]; stronger effect = lower value, cell number ratio, induced over uninduced",0.971 (inactive)
same,fold change,[10]; [20],1.7 and 0.526
same,cell count,[10]; [21],9370 and 10300
same,cell count,[10]; [22],9910 and 10600
same,z-score,[12],0.86 (inactive) and -0.355 (inactive)
c1ccc(N2CCNCC2)cc1,nuclear beta-catenin stimulation,[2]; at 10 µM,0.1% (inactive)
same,nuclear beta-catenin stimulation,"[2]; stimulation, at 2 µM",-0.6%
same,insulin secretion stimulation,[3],3.1% (inactive)
same,viability decrease,[4],3.7% (inactive)
same,tube area decrease,[5],-2.6% (inactive)
same,GLP1 secretion stimulation,[6],-0.5% (inactive)
same,inhibition of viability,[7],10.5% (inactive)
same,viability decrease (inhibition),[8],0.3% (inactive)
same,viability decrease (inhibition),[9],-5.9% (inactive)
same,red/green cell ratio (normalised),[13],1.17 (inactive)
same,normalised cell number,[13]; [25],0.95
same,normalised cell number,[13]; [26],1.12
Nc1ccncc1,score,[17],1.34
same,cytochrome c release ratio,[18],0.88
same,inhibition of aggregation,[19],-27.8%
same,parasite load remaining,[1],151% (inactive) and 61% (inactive)
same,viability,[1],71.5% and 95.5%
same,nuclear beta-catenin stimulation,[2]; at 10 µM,-0.9% (inactive)
same,nuclear beta-catenin stimulation,"[2]; stimulation, at 2 µM",0.7%
same,insulin secretion stimulation,[3],0% (inactive)
same,viability decrease,[4],-0.55% (inactive)
same,tube area decrease,[5],-8.7% (inactive)
same,GLP1 secretion stimulation,[6],2.4% (inactive)
same,inhibition of viability,[7],1.7% (inactive)
same,viability decrease (inhibition),[8],11.9% (active)
same,viability decrease (inhibition),[9],-6.35% (inactive)
same,red/green cell ratio (normalised),[13],0.8 (inactive)
same,normalised cell number,[13]; [25],1.23
same,normalised cell number,[13]; [26],0.99
same,activity remaining,[14],105% (inactive)
same,remaining NAD,[15],10 nM (inactive)
same,luciferase signal,[16],32 AU (inactive)
same,z-score,[12],0.855 (inactive) and 0.215 (inactive)
